Results on 31 compounds are retold here after PubChem BioAssay (NCATS).

Assay [1] can be described thus: qHTS for Inhibitors of the Aldehyde Dehydrogenase Family (ALDH1A2, ALDH1A3, ALDH2, ALDH3A1) (AID 2061307). For Potency: test system not described further here; potency is the fitted concentration of half-maximal effect. Note: nearly all actives have a fitted effect of over 50% in size. For orientation: qHTS replaces the single test concentration by a dilution series.
Assay [2] concerns the target Aldehyde dehydrogenase, mitochondrial (Homo sapiens) (UniProt P05091). Description: qHTS for Inhibitors of the Aldehyde Dehydrogenase Family (ALDH2) Primary screen (AID 2061308).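 Note: plate controls were vehicle for no effect and reference inhibitor for full effect; nearly all actives have a fitted effect of over 55% in size.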
Assay [3] concerns the target Retinaldehyde dehydrogenase 3 (Homo sapiens) (UniProt P47895). Kind of assay: qHTS for Inhibitors of the Aldehyde Dehydrogenase Family (ALDH1A3) Primary screen (AID 2061315).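 Note: plate controls were DMSO vehicle for no effect and reference inhibitor for full effect.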
The target of assay [4] is Aldehyde dehydrogenase 1A1 (Homo sapiens) (UniProt P00352). Kind of assay: qHTS for Inhibitors of the Aldehyde Dehydrogenase Family (ALDH1A1) Confirmatory screens (AID 2061316). Note: nearly all actives have a fitted effect of over 65% in size. Note: potency is the fitted concentration of half-maximal effect.
In assay [5] the target is Retinaldehyde dehydrogenase 3 (Homo sapiens) (UniProt P47895). Kind of assay: qHTS for Inhibitors of the Aldehyde Dehydrogenase Family (ALDH1A3) Confirmatory screens (AID 2061311). Note: nearly all actives have a fitted effect of over 60% in size.
Assay [6] can be described thus: BET inhibitor-based combinations targeting novel dependencies in MECOM-rearranged (r) AML: SET-2 cell line (AID 2202231).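 Note: plate controls were DMSO treated cells for no effect and wells without cells for full effect; nearly all actives have a fitted effect of over 35% in size.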 Particulars: SET-2 AML cells viability, CellTiter-Glo luminescence, 48 h; viability: stronger effect = lower value, series mostly up to about 46 µM. An outline of the steps: (§1)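 Each compound was tested at eleven concentrations on cells seeded at 500/well. After two days' incubation, ATP-based luminescence reported viability; responses relative to DMSO and blank wells yielded AUC and cell-line-centred Z-AUC.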

Assay [7] can be described thus: BET inhibitor-based combinations targeting novel dependencies in MECOM-rearranged (r) AML: OCI-AML3 cell line (AID 2202232).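 Note: series mostly up to about 46 µM; plate controls were DMSO vehicle wells for no effect and wells without cells for full effect; nearly all actives have a fitted effect of over 35% in size.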 Conditions: Potency: OCI-AML3 viability. The method in brief:
as §1

Assay [8] in a line: BET inhibitor-based combinations targeting novel dependencies in MECOM-rearranged (r) AML: MV-4-11 cell line (AID 2202233). Note: nearly all actives have a fitted effect of over 45% in size. Note: potency is the fitted concentration of half-maximal effect. An outline of the steps:
(§2)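 First, 500 cells per well were seeded; next, drugs were pinned as 11-point doses; then plates sat 48 hr in the incubator; finally CellTiter-Glo was added and luminescence read, with AUC and Z-AUC computed.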

Assay [9] can be described thus: BET inhibitor-based combinations targeting novel dependencies in MECOM-rearranged (r) AML: HNT-34 cell line (AID 2202234).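 Note: plate controls were vehicle wells for no effect and cell-free wells for full effect; nearly all actives have a fitted effect of over 35% in size.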 The method in brief:
as §2

A short description of assay [10]: BET inhibitor-based combinations targeting novel dependencies in MECOM-rearranged (r) AML: UCSD-AML1 cell line (AID 2202235).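 Note: series mostly up to about 46 µM; plate controls were DMSO vehicle wells for no effect and blank wells for full effect; nearly all actives have a fitted effect of over 40% in size.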 The method in brief: as §2
Assay [11] can be described thus: BET inhibitor-based combinations targeting novel dependencies in MECOM-rearranged (r) AML: AML-191 cell line (AID 2202236;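 note: plate controls were vehicle wells for no effect and wells without cells for full effect; nearly all actives have a fitted effect of over 35% in size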). The method in brief:
as §1

Assay [12] is described as follows: BET inhibitor-based combinations targeting novel dependencies in MECOM-rearranged (r) AML: AML-194 cell line (AID 2202237;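 note: plate controls were vehicle wells for no effect and wells without cells for full effect; nearly all actives have a fitted effect of over 40% in size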). The method in brief: as §1

Results filed as inconclusive are left out. A number with no mark means an inactive call. The source made the active and inactive calls. Calls come from the whole dose curve; as a rule, active = well fitted curve in the direction sought with a large enough effect; inconclusive = small, poorly fitted or top-dose-only effect, or another doubt; inactive = no such curve, though single readings can be large; an effect the other way counts as inactive or inconclusive.

Turning to `NC(=O)C1CCN(c2nc(-c3ccccc3[N+](=O)[O-])cs2)CC1`, the Potency was 12.7 µM (active) in assay [1] and 5.04 µM (active) in [4]. The Potency result in assay [2] and in assay [3] was “inactive” each time.
`Fc1cnc(-c2ccccc2C(F)F)nc1NCC1CCN(c2cnccn2)CC1`: the Potency entry in assay [1], in [2] and in assay [3] was “inactive” in each case.
`O=C(O)c1ccc(O)c2ncc(-c3ccc(C(=O)N4CCNCC4)cc3)cc12`: the Potency result in assay [1], in assay [2], in [3] and in assay [4] was “inactive” throughout.
Regarding `O=C(O)c1ccc(S(=O)(=O)N[C@H](Cc2ccc(O)cc2)C(=O)O)cc1`, the Potency result in [1], in assay [2] and in assay [3] was “inactive” each time. The Potency in assay [4] was 10.1 µM (active).
As for `N#Cc1nc(Nc2ccc(F)cc2)nc(NC2CCCC2)n1`, the Potency in assay [1] is 3.16 µM (active). The Potency result in assay [2] and in assay [3] was “inactive” in each case.
`COc1cccc(S(=O)(=O)N2CCC3(CC2)CC(CC(=O)NC2CC2)CCO3)c1` (stereo unspecified): the Potency result in [1] and in [5] was “inactive” in each case.
Regarding `COc1cccc(CNc2ccc(S(=O)(=O)Nc3ccc(C)nc3)cc2)c1O`, the Potency entry in assay [1], in [2], in assay [3] and in [4] was “inactive” in each case.
`CSc1ccc(-c2cnc(N3CCC(C(N)=O)CC3)s2)cc1`: the Potency in assay [1] was 3.18 µM (active). The Potency result in assay [2] and in assay [3] was “inactive” in each case.
Regarding `O=C([C@H](Cc1ccc(O[S+](=O)([O-])c2cccnc2)cc1)N[S+](=O)([O-])c1cccc2cnccc12)N1CCN(c2ccccc2)CC1`, the Potency entry in assay [1], in assay [2] and in assay [3] was “inactive” in each case.
As to `NC(=O)C1CCN(c2nc(-c3ccccc3N)cs2)CC1`, the values for the Potency in [1] and in [4] were 7.12 µM (active) and 12.7 µM (active), respectively. The Potency result in assay [2] and in assay [3] was “inactive” throughout.
Take `COc1ccc(NC(=O)CN(C)C(=O)c2cc3c(s2)CCC3)cc1`: the Potency result in assay [1], in [2] and in [3] was “inactive” each time.
Regarding `O=C(O)c1ccc(-n2cccc2/C=C2\SC(=O)N(Cc3ccc(Br)cc3)C2=O)cc1`, the Potency in assay [1] is 5.04 µM (active). Besides, the Potency result in [2], in assay [3] and in [4] was “inactive” in each case.
On to `COc1ccc(C2Nc3ccccc3C(=O)N2CCCN(C)C)cc1COc1ccc(NC(C)=O)cc1` (stereo unspecified), for which the Potency in assay [1] was 7.12 µM (active). The Potency result in [2] and in assay [3] was “inactive” in each case.
As for `COc1ccc(S(=O)(=O)N2CCN(S(=O)(=O)c3ccc4c(c3)OCCO4)CC2)cc1`, the Potency result in [1], in [2] and in [3] was “inactive” each time.
With `O=C(OCC#CCSc1nnc(-c2cccc3ccccc23)o1)c1ccc(Br)cc1`, the Potency result in [1], in assay [2], in assay [3] and in assay [4] was “inactive” each time.
On to `OCc1ccc(-c2ccc3ncnc(NCCc4cnc[nH]4)c3c2)o1`, for which the Potency entry in assay [1], in assay [2] and in [3] was “inactive” each time. Moreover, in assay [4], the Potency is 10.1 µM (active).
`Cc1cnc(-c2ccccc2C2COC2)nc1NCc1ccc(-n2ccnn2)cc1`: the Potency entry in assay [1], in assay [2] and in assay [3] was “inactive” throughout.
Consider `Cc1ccc2nc3sc(C(=O)Nc4ccncc4)cc3cc2c1`, for which the figures for the Potency in [1] and in assay [4] were 11.3 µM (active) and 14.2 µM (active), respectively. Moreover, the Potency entry in assay [2] and in [3] was “inactive” throughout.
By viability is commonly meant a read-out of living cells in per cent, often relative to untreated cells. In the case of `NCC(=O)Nc1cncc(-c2nn3c(=O)cc(N4CCNCC4)nc3s2)c1`, the Potency result in assay [1], in [2], in assay [3], in assay [7], in [8] and in assay [9] was “inactive” throughout. Besides, the Potency entry in assay [10], in assay [11] and in [12] was “inactive” in each case. The viability in assay [6] is 111%.
`Cc1cc(NC(=O)c2ccc(NC(=O)Cc3ccc(Cl)c(Cl)c3)cc2)no1`: the Potency result in assay [1], in assay [2] and in assay [3] was “inactive” each time.
For the compound `COc1cccc(CN2C(=O)c3ccccc3NC2c2ccc(OC)c(COc3ccc(NC(C)=O)cc3)c2)c1` (stereo unspecified), in assay [1], the Potency is 3.55 µM (active). In addition, the Potency entry in [2] and in assay [3] was “inactive” each time.
With `C/C=C/C=C/C(O)=C1/C(=O)[C@]2(C)C3/C(=C(O)/C=C/C=C/C)C(=O)C4(C)C1[C@]1(C)O[C@@]4(O)[C@@]3(C)O[C@@]12O`, the Potency entry in assay [1], in assay [2] and in assay [3] was “inactive” each time. Besides, in [4], the Potency is 12.3 µM (active).
Turning to `O=C(c1cccs1)c1nonc1C(=O)c1cccs1`, the Potency result in assay [1], in assay [2] and in assay [3] was “inactive” each time.
As for `CC(=O)C1CCN(c2ncc(-c3cccc(N(C)C)c3)s2)CC1`, the Potency in assay [1] is 5.65 µM (active); in assay [4], 10.1 µM (active). In addition, the Potency entry in assay [2] and in [3] was “inactive” each time.
On to `Cc1ccc(-n2c(C)cc(-c3nnc4n3CCCCC4)c2C)cc1`, for which the Potency result in assay [1], in assay [2], in [3], in assay [10], in [11] and in assay [12] was “inactive” in each case. Moreover, the results for the Potency in assay [4] and in assay [8] were 20.1 µM (active) and 23.5 µM (active), respectively. For the same compound, in assay [6], the viability is 104%.
On to `N[C@@H](Cc1ccc(OS(=O)(=O)c2cccnc2)cc1)C(=O)N1CCN(c2ccccc2)CC1`, for which the Potency in assay [1] is 5.65 µM (active); in assay [4] it was 10.1 µM (active). Also, the Potency entry in [2] and in [3] was “inactive” in each case.
As for `N#Cc1ccc(CNc2nc(-c3ccccc3C(F)(F)F)nc3ccccc23)cc1`, the Potency in [1] is 17.9 µM (active); in assay [4], 14.2 µM (active). For the same compound, the Potency entry in [2] and in assay [3] was “inactive” each time.
Turning to `CC(=O)N1CCc2cc(-c3nc(NC(=O)Cc4ccc5c(c4)OCO5)sc3C)ccc21`, the figures for the Potency in assay [1] and in assay [4] were 2.01 µM (active) and 10.1 µM (active), respectively. The Potency result in assay [2] and in assay [3] was “inactive” each time.
Consider `CNc1sc(-c2cccc3ccccc23)nc1C(=O)OC`, for which the results for the Potency in assay [1] and in assay [4] were 15.9 µM (active) and 14.2 µM (active), respectively. In addition, the Potency result in assay [2] and in [3] was “inactive” each time.
Take `COc1ccc(C2Nc3ccccc3C(=O)N2C2CCCC2)cc1COc1ccc(NC(C)=O)cc1` (stereo unspecified): the values for the Potency in assay [1] and in assay [4] were 1.59 µM (active) and 20.1 µM (active), respectively. Moreover, the Potency result in [2] and in assay [3] was “inactive” in each case.
As to `CC(=O)c1cccc(-c2csc(N3CCC(C(N)=O)CC3)n2)c1`, the Potency in assay [1] was 11.3 µM (active); in assay [4], 5.65 µM (active). Moreover, in assay [2], the Potency entry was “inactive”.
